# From PubChem BioAssay
# Calls of active or inactive are those of the source. Unless noted, no rule for the calls is given here.
# Assays:
# [1] = target: Alpha-bungarotoxin (Bungarus multicinctus) (UniProt P60615); assay: compounds binding labelled alpha-BTX control protein – biochemical, small-molecule microarray, Alexa647 label, 635/667 nm fluorescence, artefact control for SMM control protein annotation, profiling panel (AID 1117); conditions: alpha-BTX-A647 binding fluorescence, higher = more signal
# [2] = system: XIP peptide (Xip251-270) binding; assay: XIP fragment 251-270 binding compounds – biochemical, small-molecule microarray, fluorescence 635/667 nm, 0.1 µg/mL protein, primary screen (AID 1182); conditions: fluorescent protein binding, 635 nm, higher = more signal, called active from +8 up or from −8 down
# XIP peptide (Xip251-270) = assay: compounds binding XIP fragment 251-270 – biochemical, small-molecule microarray, fluorescence 635/667 nm, 0.5 µg/mL protein, primary screen (AID 1183); conditions: fluorescence 635 nm, higher = more signal
# [3] = blood-stage malaria parasite viability loss – strain 3D7, DAPI fluorescence, 100 nL, primary screen (AID 1184);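 also: parasites grown inside human red blood cells in medium with human serum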; conditions: P. falciparum 3D7 growth, 3 d, higher = more signal
# [4] = target: Homeobox protein Hox-A13 (Mus musculus) (UniProt Q62424); assay: disruptors of Hoxa13 oligonucleotide interaction – biochemical, fluorescence polarization, labeled oligonucleotide, primary screen (AID 1185); conditions: Hoxa13:DNA binding, 15 min, higher = more signal, called active from +8 up or from −8 down
# [5] = blockers of DNA damage checkpoint Chk1 activation – imaging, HeLa, hydroxyurea, phospho-Chk1 antibody, percent positive cells, primary screen (AID 1186); conditions: hydroxyurea-induced phospho-Chk1 immunofluorescence imaging, higher = more signal
# [6] = blockers of DNA damage checkpoint Chk1 activation – imaging, HeLa, hydroxyurea, phospho-Chk1 nuclear intensity, primary screen (AID 1187); conditions: hydroxyurea-induced phospho-Chk1 immunofluorescence imaging, higher = more signal
# [7] = Pseudomonas biofilm growth suppression – PAO1 strain, BacTiter-Glo luminescence, LB-PBS, primary screen (AID 1144); conditions: P. aeruginosa PAO1 biofilm, 12 h, higher = more signal
# [8] = inhibition of PAO1 biofilm formation – strain PAO1, LB-PBS medium, absorbance 600 nm, primary screen (AID 1176); conditions: P. aeruginosa PAO1 growth/biofilm, A600, 12 h; higher = more signal
# Chain of Alpha-bungarotoxin (Bungarus multicinctus) (P60615 whole entry, looked up, the tested form may be a part): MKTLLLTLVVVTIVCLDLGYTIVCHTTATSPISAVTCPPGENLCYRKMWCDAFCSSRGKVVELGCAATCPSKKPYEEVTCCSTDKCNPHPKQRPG
# Chain of Homeobox protein Hox-A13 (Mus musculus) (Q62424 whole entry, looked up): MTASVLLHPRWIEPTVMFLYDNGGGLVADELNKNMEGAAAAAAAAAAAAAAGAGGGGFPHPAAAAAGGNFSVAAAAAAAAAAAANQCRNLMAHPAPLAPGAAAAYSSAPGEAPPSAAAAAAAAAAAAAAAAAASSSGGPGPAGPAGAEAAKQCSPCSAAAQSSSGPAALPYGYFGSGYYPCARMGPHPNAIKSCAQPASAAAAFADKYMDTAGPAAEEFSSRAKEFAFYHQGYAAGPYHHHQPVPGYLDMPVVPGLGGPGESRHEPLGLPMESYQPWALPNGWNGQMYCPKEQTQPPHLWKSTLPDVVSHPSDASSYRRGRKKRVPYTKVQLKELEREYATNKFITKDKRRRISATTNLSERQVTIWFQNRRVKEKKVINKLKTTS
Structure (SMILES),composite z-score [1],composite z-score [2],composite z-score (XIP peptide (Xip251-270)),z-score [3],z-score [4],z-score [5],z-score [6],z-score [7],z-score [8]
O=C1O[C@H](c2ccccc2)[C@H](c2ccccc2)N2[C@H]1[C@@H](C(=O)Nc1nc3ccccc3s1)[C@]1(C(=O)Nc3ccc(C#CCCO)cc31)[C@H]2c1ccccc1OCCO,1.97,1.52 (inactive),0.732,-2.23,2.73 (inactive),0.288 (inactive),0.492 (inactive),,
CC(C)[C@@H](C(=O)O)n1cc(-c2ccccn2)nn1,0.703,0.353 (inactive),-0.548,-0.461,-1.37 (inactive),-0.0368 (inactive),-0.0613 (inactive),,
[N-]=[N+]=NCc1ccccc1C[C@]1(C(=O)NCc2ccccc2)N=C(c2ccc(OCCCO)cc2)O[C@H]1c1ccccc1,1.22,0.279 (inactive),-0.172,-2.32,1.43 (inactive),-0.901 (inactive),-0.877 (inactive),,
COCCCNC(=O)[C@@]1(CCS(=O)(=O)c2ccccc2)N=C(c2ccc(OCCCO)cc2)O[C@H]1c1ccccc1CN=[N+]=[N-],2.42,0.901 (inactive),0.67,-2.68,-1.88 (inactive),-1.07 (inactive),-1.61 (inactive),,
C=C1C=C(Br)C2(OCCCO2)[C@H]2OC12 (stereo not given in full),,-0.584 (inactive),-0.135,1.19,-1.06 (inactive),,,-0.109 (inactive),-0.233 (inactive)
CC(C)[Si](C#C[Si](C(C)C)(C(C)C)C(C)C)(O[C@H](C)c1cn([C@H](C)c2ccccc2)nn1)C(C)C,0.833,-0.608 (inactive),0.193,-0.628,-0.0303 (inactive),-0.0899 (inactive),0.346 (inactive),,
C=C(COC)C(=O)CC[C@H](OC(=O)c1cccnc1)c1cccc(OCCO)c1,-0.923,0.804 (inactive),-0.661,-1.66,-3.09 (inactive),-0.458 (inactive),-0.203 (inactive),,
O=C1c2ccccc2[C@](Cc2ccccc2I)(C(=O)O)[C@H](c2ccc(CO)cc2)N1Cc1ccccc1Cl,2.29,0.8 (inactive),0.507,0.303,-4.18 (inactive),-0.679 (inactive),-0.559 (inactive),,
CC(C)N1CC=CC23O[C@@H]4/C=C\CCCOC(=O)C4[C@H]2C(=O)N(CCCO)[C@@H]3C1=O (stereo not given in full),-2.18,0.015 (inactive),-0.556,-0.723,-4.49 (inactive),-0.235 (inactive),0.101 (inactive),,
C=CCN1C(=O)[C@]2(O[C@H](CCn3cc([C@H](O)c4ccccc4)nn3)[C@@H]([Si](C)(C)c3ccc(OC)cc3)[C@@H]2C)c2cc(N3CCOC3=O)ccc21,0.479,0.865 (inactive),-0.0533,-2.91,-4.64 (inactive),-1.73 (inactive),-1.22 (inactive),,
CC(C)NC(=O)[C@@H]1c2ccccc2C(=O)N(Cc2cc(F)cc(C(F)(F)F)c2)[C@H]1c1ccc(CO)cc1,-0.948,0.873 (inactive),-1.01,-0.327,-2.19 (inactive),-0.121 (inactive),0.0894 (inactive),,
CC(C)CCC[C@@H](C)[C@H]1CC[C@@]2(C)C3=C(CC[C@]12C)[C@@]1(C)CC[C@H](OC(=O)CCl)C(C)(C)C1CC3 (stereo not given in full),0.587,0.133 (inactive),0.174,-0.0992,-0.128 (inactive),-0.199 (inactive),-0.281 (inactive),,
O=C1O[C@H](c2ccccc2)[C@H](c2ccccc2)N2[C@H]1[C@@H](C(=O)NC[C@H](O)c1ccccc1)[C@]1(C(=O)Nc3ccc(C#CC4(O)CCCCCC4)cc31)[C@H]2c1ccc(O)cc1,1.34,1.05 (inactive),0.444,0.097,-1.84 (inactive),0.104 (inactive),0.572 (inactive),,
CCOC(=O)C[C@H]1[C@H](OC(=O)Cc2ccc3c(c2)OCO3)[C@@H](NC(=O)c2ccc3ccccc3c2)c2cc(OCCCO)ccc2N1C(=O)c1ccc2ccccc2n1,1.15,0.467 (inactive),-0.275,-1.29,-2.66 (inactive),-0.926 (inactive),-0.612 (inactive),,
[N-]=[N+]=NCc1ccccc1C[C@@]1(C(=O)NCc2ccccc2)N=C(c2ccc(OCCCO)cc2)O[C@@H]1c1ccccc1,0.732,0.746 (inactive),-0.409,-2.15,0.77 (inactive),-1.01 (inactive),-1.39 (inactive),,
CCCCCCC#C[Si](O[C@H](c1ccccc1)c1cn(Cc2ccccc2)nn1)(C(C)C)C(C)C,0.172,0.663 (inactive),-0.15,-0.934,1.18 (inactive),-0.766 (inactive),-0.601 (inactive),,
COc1ccc([Si](C)(C)[C@H]2[C@H](CC(=O)N(CCO)Cc3ccccc3)O[C@@]3(C(=O)N(Cc4ccc(N5CCOC5=O)cc4)c4ccccc43)[C@@H]2C)cc1,1.02,1.01 (inactive),0.631,-1.04,-1.48 (inactive),-0.0614 (inactive),0.0752 (inactive),,
C=C(/C(=C/C[C@H](OC(C)=O)c1cccc(OCCO)c1)c1cc(C(=O)OC)ccc1OC)C(C)C,-1.33,-0.139 (inactive),-0.595,-1.79,-4.34 (inactive),0.209 (inactive),0.641 (inactive),,
